Laboratory results: the supplement of paper PMC8877412
Where a name gives a salt, the structure may show the parent alone. ± gives the uncertainty stated by the source.

Tested on: NCC-PMP1-C1
Assay: cell viability relative to DMSO control; higher = less growth inhibition
Conditions: 10 µM; 72 h
Protocol: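 NCC-PMP1-C1 pseudomyxoma peritonei cells were seeded in 384-well plates coated with Matrigel and MEF (1e4 cells). Viability was read after 72 h by CCK-8 and expressed as % of the DMSO control, mean ± SD of duplicates.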

SMILES	cell viability [%]
COC(=O)N[C@H](C(=O)N[C@@H](Cc1ccccc1)[C@@H](O)CN(Cc1ccc(-c2ccccn2)cc1)NC(=O)[C@@H](NC(=O)OC)C(C)(C)C)C(C)(C)C [Atazanavir Sulfate]	109 ± 1.1
CC(=O)O[C@H]1C(=O)[C@@]2(C)[C@H]([C@H](OC(=O)c3ccccc3)[C@]3(O)C[C@H](OC(=O)[C@H](O)[C@@H](NC(=O)c4ccccc4)c4ccccc4)C(C)=C1C3(C)C)[C@]1(OC(C)=O)CO[C@@H]1C[C@@H]2O [Paclitaxel]	81.6 ± 12
C=CC(=O)Nc1cc(Nc2nccc(-c3cn(C)c4ccccc34)n2)c(OC)cc1N(C)CCN(C)C [Osimertinib (AZD9291)]	4.44 ± 0.89
Cc1ccc(-c2cc(C(F)(F)F)nn2-c2ccc(S(N)(=O)=O)cc2)cc1 [Celecoxib]	99.99 ± 0.53
COc1cc2ncnc(Nc3ccc(F)c(Cl)c3)c2cc1OCCCN1CCOCC1 [Gefitinib(ZD1839)]	85.16 ± 0.73
CS(=O)(=O)CCNCc1ccc(-c2ccc3ncnc(Nc4ccc(OCc5cccc(F)c5)c(Cl)c4)c3c2)o1	51.2 ± 7.9
CO[C@@]12[C@H](COC(N)=O)C3=C(C(=O)C(C)=C(N)C3=O)N1C[C@@H]1N[C@@H]12 [Mitomycin C]	60.3 ± 9.8
NCC(=O)CCC(=O)O [5-Aminolevulinic acid HCl]	102.7 ± 0.67
COc1cccc2c1C(=O)c1c(O)c3c(c(O)c1C2=O)C[C@@](O)(C(=O)CO)C[C@@H]3O[C@H]1C[C@H](N)[C@H](O)[C@H](C)O1 [Doxorubicin (Adriamycin)]	3.06 ± 0.067
CC(=O)O[C@]1(C(C)=O)CC[C@H]2[C@@H]3C=C(C)C4=CC(=O)CC[C@]4(C)[C@H]3CC[C@@]21C [Megestrol Acetate]	91.4 ± 16
CCN1CCN(Cc2ccc(Nc3ncc(F)c(-c4cc(F)c5nc(C)n(C(C)C)c5c4)n3)nc2)CC1 [Abemaciclib mesylate]	77.7 ± 1.2
CC(=O)O[C@@]12CO[C@@H]1C[C@H](O)[C@@]1(C)C(=O)[C@H](O)C3=C(C)[C@@H](OC(=O)[C@H](O)[C@@H](NC(=O)OC(C)(C)C)c4ccccc4)C[C@@](O)([C@@H](OC(=O)c4ccccc4)[C@H]21)C3(C)C [Docetaxel]	72.1 ± 2.1
O=C(CCCCCCC(=O)Nc1ccccc1)NO [Vorinostat (SAHA, MK0683)]	27.7 ± 2.2
Nc1nnc(-c2cccc(Cl)c2Cl)c(N)n1 [Lamotrigine]	102.9 ± 0.8
COc1cc(Nc2ncc(F)c(Nc3ccc4c(n3)N(COP(=O)(O)O)C(=O)C(C)(C)O4)n2)cc(OC)c1OC [Fostamatinib (R788)]	4.92 ± 3.4
CCc1c2c(nc3ccc(OC(=O)N4CCC(N5CCCCC5)CC4)cc13)-c1cc3c(c(=O)n1C2)COC(=O)[C@]3(O)CC [Irinotecan HCl Trihydrate]	101 ± 4.5
COc1cc2/c(=N/c3ccc(Br)cc3F)nc[nH]c2cc1OCC1CCN(C)CC1 [Vandetanib (ZD6474)]	54.7 ± 4.9
CNC[C@H](O)c1ccc(O)c(O)c1 [Epinephrine Bitartrate]	127 ± 6.3

SMILES	cell viability [%]
CO[C@H]1O[C@@H]2O[C@@]3(C)CC[C@H]4[C@H](C)CC[C@@H]([C@H]1C)[C@@]24OO3 [Artemether]	105 ± 6.2
CC[C@H]1OC(=O)[C@H](C)[C@@H](O[C@H]2C[C@@](C)(OC)[C@@H](O)[C@H](C)O2)[C@H](C)[C@@H](O[C@@H]2O[C@H](C)C[C@H](N(C)C)[C@H]2O)[C@](C)(O)C[C@@H](C)CN(C)[C@H](C)[C@@H](O)[C@]1(C)O [Azithromycin]	123 ± 2.7
NC(=O)NO [Hydroxyurea]	136 ± 8.1
O=C(/C=C/c1cccc(S(=O)(=O)Nc2ccccc2)c1)NO [Belinostat (PXD101)]	7.52 ± 0.13
C[C@@H](CN1CC(=O)NC(=O)C1)N1CC(=O)NC(=O)C1 [Dexrazoxane]	94.8 ± 15
COc1cc2c(Oc3ccc4[nH]c(C)cc4c3F)ncnc2cc1OCCCN1CCCC1 [Cediranib (AZD2171)]	22.4 ± 14
Cc1ccc(-n2[nH]c(C)c(N=Nc3cccc(-c4cccc(C(=O)O)c4)c3O)c2=O)cc1C [Eltrombopag Olamine]	113 ± 3.3
Cc1[nH]c(/C=C2\C(=O)Nc3ccccc32)c(C)c1CCC(=O)O [Orantinib (TSU-68, SU6668)]	115 ± 2.1
Nc1nc(CC(=O)Nc2ccc(CCNC[C@H](O)c3ccccc3)cc2)cs1 [Mirabegron]	101 ± 5.9
O=c1c(-c2ccc(O)cc2)coc2cc(O)cc(O)c12 [Genistein]	100 ± 2.1
O=C1NC(=O)[C@@H](c2cn3c4c(cccc24)CCC3)[C@@H]1c1c[nH]c2ccccc12 [Tivantinib (ARQ 197)]	79.8 ± 7.7
COc1ccc(/C=C/C(=O)Nc2ccccc2C(=O)O)cc1OC [Tranilast]	111 ± 20
COc1cc([C@@H]2c3cc4c(cc3[C@@H](O[C@@H]3O[C@@H]5CO[C@@H](c6cccs6)O[C@H]5[C@H](O)[C@H]3O)[C@H]3COC(=O)[C@H]23)OCO4)cc(OC)c1O [Teniposide]	13.5 ± 1.5
CNC(=O)c1cc(Oc2ccc(NC(=O)Nc3ccc(Cl)c(C(F)(F)F)c3)cc2)ccn1 [Sorafenib]	-8.05 ± 0.27
Clc1ccc(Nc2nnc(Cc3ccncc3)c3ccccc23)cc1 [Vatalanib (PTK787) 2HCl]	84.5 ± 1.8
CCC[C@@H]1C[C@@H](C(=O)N[C@@H]([C@H]2O[C@H](SC)[C@H](O)[C@@H](O)[C@H]2O)[C@@H](C)O)N(C)C1 [Lincomycin HCl]	74.4 ± 15
CC[C@@H]1/C=C(\C)C[C@H](C)C[C@H](OC)[C@H]2O[C@@](O)(C(=O)C(=O)N3CCCC[C@H]3C(=O)O[C@H](/C(C)=C/[C@@H]3CC[C@H](Cl)[C@H](OC)C3)[C@H](C)[C@@H](O)CC1=O)[C@H](C)C[C@@H]2OC [Pimecrolimus]	78.1 ± 5.1
Cc1ccc(C(=O)Nc2ccc(CN3CCN(C)CC3)c(C(F)(F)F)c2)cc1C#Cc1cnc2cccnn12	1.8 ± 0.67
